# According to PubChem BioAssay AID2401 (Southern Research Specialized Biocontainment Screening …, 2010):
# About 530 (24%) of roughly 2,200 compounds were called active. These entries were drawn from the full list. Results with a measured potency or affinity are listed apart. Values without a mark were called inactive.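 How the source made its calls: active means inhibition above a set limit at one or more concentrations of the dose series; inactive means inhibition under that limit at every dose.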
# Assay: S. Typhimurium nonspecific reporter signal inhibition – Salmonella Typhimurium, GFP fluorescence, counter-screen for PhoP regulon inhibitor project, dose response (AID 2401);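 further: S. typhimurium with Mg-insensitive nmpC-GFP reporter grown at 10 µM Mg2+; drop in reporter fluorescence reflects general culture growth inhibition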
# Conditions: 4 h; series mostly up to 150 µM; inhibition: at the top concentration
row,SMILES,inhibition [%]
1,COc1ccc(-c2cn[nH]c2-c2ccc(OCc3ccc([N+](=O)[O-])cc3)cc2O)cc1,17.3
2,CCN1C(=O)/C(=C/N2CC(C)CC(C)C2)SC1=S (stereo not given),-18.2
3,Cc1cc(C(=O)N/N=C/c2cccc([N+](=O)[O-])c2O)n[nH]1,-8.52
4,O=C(N/N=C/c1cccn1-c1ccc([N+](=O)[O-])cc1)C(O)c1ccccc1 (stereo not given),24.9
5,Cc1cc(C(=O)N/N=C/C=C/c2ccc3c(c2)OCO3)n[nH]1,-14.9
6,CC(=O)c1c(C)[nH]c(C(=O)CSc2nnc(-c3ccco3)n2Cc2ccccc2)c1C,-24.8
7,Cn1cccc1C1NC(=O)c2c(sc3c2CCC(C(C)(C)C)C3)N1 (stereo not given),8.17
8,Cc1nn(-c2ccccc2)c(C)c1C(=O)OC/C(O)=C(\C#N)c1nc2ccccc2[nH]1,4.56
9,Cc1cc(C2=NNC(=NC3CC3)SC2)c(C)n1Cc1ccco1,-13.5
10,Cc1ccc(-c2nnc(SCC(=O)N3CCCc4ccccc43)n2N)cc1,-11.9
11,COC(=O)c1sc2nc(CSc3nc4ccc(C)cc4[nH]3)[nH]c(=O)c2c1C,-23.4
12,CCOC(=O)C1=C(c2ccccc2)N=C2SCC(=O)N2C1c1ccc(O)c(OC)c1 (stereo not given),18.4
13,CCOC(=O)c1cc2ccc(OC)c(OC)c2c(=O)s1,-17.4
14,C/C(=C\c1ccco1)C1Nc2cccc3cccc(c23)N1,-7.01
15,COc1ccc(OC)c(NC(=O)c2cc3c(Cl)nc4ccccc4c3s2)c1,-3.31
16,CCOC(=O)N1CCN(C(=O)c2ccc(NC(=O)c3ccc(C)cc3)cc2)CC1,-6.04
17,C/C(=N\Nc1nc2ccccc2[nH]1)c1cccs1,-17.3
18,C/C(=N\Nc1nc2ccccc2[nH]1)c1ccc(Cl)s1,-35.5
19,COc1c(/C=N/Nc2nc(N3CCCCC3)nc(N3CCCCC3)n2)cccc1[N+](=O)[O-],-12.5
20,Cc1nc2ccccn2c1C(=O)N/N=C/c1ccccc1[N+](=O)[O-],-6.8
21,Cc1cc(/C=N\NC(=O)c2cccs2)c(C)n1-c1ccc2ncccc2c1,17.9
22,COC(=O)c1cn(C(=O)c2cccs2)c2ccccc12,-2.66

row,SMILES,inhibition [%]
1,C=CCOc1ccc(CNc2nn[nH]n2)cc1,-5.21
2,O=C(CCN1CCc2ccccc2C1)Nc1ccccc1F,-20.9
3,Cc1cc(-c2csc(NC(=O)c3ccc(C#N)cc3)n2)c(C)n1Cc1ccco1,36.1
4,CCOC(=O)CSc1nc2c(sc(=S)n2-c2ccccc2)c(=O)n1-c1ccc(OC)cc1OC,-30.9
5,O=c1[nH]c(SCc2nc3ccccc3c(=O)n2-c2ccccc2C(F)(F)F)nc2ccccc12,-7.42
6,C/C(=N\NC(=O)c1c(Cl)c(C)nn1C)c1cccc(NC(=O)COc2ccc(Cl)cc2)c1,5.43
7,COc1ccc(C2COC(=O)C2=N)c(NC(=O)c2ccc(Cl)cc2)c1 (stereo not given),7.97
8,CCCCCCNCc1cccc(Br)c1,2.93
9,COc1ccc2c(c1)OC1=C(C(=O)CCC1)C2C1=C(O)CCCC1=O (stereo not given),16.2
10,Cc1cccc(C(=O)Nc2nnc(Cc3c[nH]c4ccccc34)s2)c1,12.6
11,Nc1ncncc1-c1ccc(Cl)cc1,34.2
12,O=C(Nc1nc2ccc(SC(F)F)cc2s1)c1ccc2c(c1)S(=O)(=O)c1ccccc1C2=O,-12.6
13,COC(=O)C1=C(CSc2nc3ccccc3o2)NC(=O)NC1c1cc(C)ccc1C (stereo not given),-14
14,Cc1cc(C)nc(N2CCCC(C(=O)Nc3ccc4nc(C)c(C)nc4c3)C2)n1 (stereo not given),-21.6
15,Cc1ccc(C)n1-c1cccc(N)c1,0.96
16,O=C1CC(c2ccccc2)n2ncnc2N1 (stereo not given),11.9
17,COC(OC)c1nc(SCC(=O)Nc2cccc(Cl)c2)ncc1C(=O)O,21.8
18,COc1ccc(Cl)cc1-c1nc(SCC(N)=O)n[nH]1,-19.9
19,COc1ccc([N+](=O)[O-])cc1NC(=O)C(C)OC(=O)c1ccccc1C(=O)c1ccc(Cl)cc1 (stereo not given),-13.1
20,COC(=O)c1ccc(COC(=O)c2ccccn2)cc1,-12
21,CC(O)c1ccc(OCCN(C)c2ccccn2)cc1 (stereo not given),-2.97
22,CC(C)Cc1oc(C(=O)O)cc1CN,34

row,SMILES,inhibition [%]
1,c1ccc2oc(SCc3cn4ccccc4n3)nc2c1,26.3
2,Cc1cc(C)n(-c2ccc(C(=O)Nc3nc4ccccc4s3)cc2)n1,11.3
3,C(=N\c1nc2ccccc2n1CCN1CCCCC1)/c1cccs1,-10.7
4,CC(=O)c1cccc(NC(=O)Nc2cccs2)c1,-12.9
5,CC(C)(C)c1ccc(-c2n[nH]c(=S)n2/N=C/c2ccncc2)cc1,0.52
6,COc1cccc(NC(=S)N/N=C2\CC(C)(C)Oc3ccc(O)cc32)c1,-12
7,N#CC(C#N)=c1ccc2c(c1)NC1(CCCCC1)N=2,30.4
8,O=S1(=O)C=CC(Nc2ccccc2)C1 (stereo not given),2.14
9,Brc1ccc(-c2cnc3n2CCCC3)cc1,1.27
10,O=C(Nc1nccs1)c1cc(-c2ccco2)nc2ccccc12,19.2
11,COc1ccccc1-c1cc(C(=O)Nc2cc(C)nn2-c2ccccc2)no1,-9.01
12,CCCOC(=O)C(C)n1cnc2sc(C)c(C)c2c1=O (stereo not given),-22.4
13,COc1cc(C)nc(Nc2nc(C)c(C(C)=O)s2)n1,-27.4
14,O=C(CSc1nnc(-c2cccs2)n1-c1ccccc1)NCc1ccc2c(c1)OCO2,-11.6
15,O=C(CCN1C(=O)c2ccccc2C1=O)Nc1ccc(-c2cn3ccsc3n2)cc1,-11.9
16,Cc1cccc(C)c1NC(=O)CSc1nnc(NC(=O)CN2CCOCC2)s1,-25.4
17,C(=N\N1CCN(C2c3ccccc3-c3ccccc32)CC1)/c1cccs1,-18.1
18,O=C(N/N=C/C1C(c2ccccc2)C1(Cl)Cl)c1cccc(Cl)c1 (stereo not given),4.67
19,Cc1cc(/C=N/NC(=O)c2cccc([N+](=O)[O-])c2)c(C)n1-c1ccc(Cl)cc1Cl,37.6
20,Cc1ccc(N=Nc2ccc(O)c(/C=N\NC(=O)c3ccc(N)cc3)c2)cc1C,-8.25
21,Nc1nnc(CC(=O)N/N=C\c2cc([N+](=O)[O-])ccc2O)s1,4.52
22,COc1cc([N+](=O)[O-])ccc1NC(=O)CN(C)C,-22.9

row,SMILES,inhibition [%]
1,C/C(=N\NC(=O)C1CC1c1ccccc1)c1cccc([N+](=O)[O-])c1 (stereo not given),5.2
2,O=C(N/N=C/c1ccc(Cl)cc1Cl)c1cccc(F)c1,-20.8
3,COc1cccc(NC(=O)NCCCN2CCN(c3ccc(F)cc3)CC2)c1,12.8
4,COc1cc(C2C(C(=O)c3ccc(C)o3)=C(O)C(=O)N2CCc2ccccc2)ccc1O (stereo not given),-22.6
5,CC(C)NC(=O)CSc1nc(N)c(NC(=O)c2ccccc2F)c(=O)[nH]1,5.87
6,Cc1ccc(Cl)cc1-c1ccc(/C=N/n2cnnc2)o1,-25.3
7,Cc1cccc(C)c1NC(=O)CCCSc1nnc(-c2ccc(Cl)cc2)n1-c1ccccc1,-15
8,CCCCn1c(-c2ccccc2)nc2c(=O)n(C)c(=O)[nH]c21,-16.6
9,Cc1noc(C)c1CSc1nc2ccccc2nc1NS(=O)(=O)c1ccc(Cl)cc1,14.2
10,CC(=O)Nc1ccc(OC(=O)c2cccnc2)cc1,-41
11,C/C(=C\C(=O)c1cccnc1)Nc1ccc(O)cc1,-1.89
12,Cc1ccc2occ(/C=N/O)c(=O)c2c1,5.82
13,N/C(=N\OC(=O)Cc1ccc(Cl)cc1)c1cccnc1,7.23
14,O=C1NN(c2ccccc2)C(=O)/C1=C\c1coc2ccc(O)cc2c1=O,23.4
15,N/C(=N\OC(=O)COc1ccc(Cl)cc1)c1cccnc1,-0.64
16,CCCCn1c(SCC(=O)Nc2nnc(CC)s2)nc2c1c(=O)n(C)c(=O)n2C,-12.7
17,Cc1ccc(OCC(=O)N2CCN(S(=O)(=O)c3ccccc3)CC2)c([N+](=O)[O-])n1,-13
18,O=C(CSc1nnc(-c2ccc(Br)cc2)o1)Nc1cccc2ccccc12,-29.8
19,COc1ccc(CCN2CC3=C(C2=O)C(c2ccccc2)NC(=O)N3C)cc1OC (stereo not given),-28.3
20,COc1ccc(C2=Nc3nc(-c4ccccc4)cn3C(c3ccc(OC)cc3)C2)cc1 (stereo not given),12.4
21,CC(C)CC(=O)N/C(N)=N/c1nc2ccccc2s1,-11.2
22,O=C1NC(=Nc2ccccc2)/C(=C/c2ccco2)S1,-0.32

row,SMILES,inhibition [%]
1,O=C(CNC(=O)OCc1ccccc1)NCC(=O)N1CCCC1C(=O)OCc1ccccc1 (stereo not given),-16.3
2,CC(NC(=O)CSc1nc2c(cc1C#N)CN(C)CC2)c1ccccc1 (stereo not given),-20.3
3,CCCn1c(N)c(C(=O)COC(=O)c2c(C)noc2C)c(=O)n(C)c1=O,4.48
4,CC(CO)(CO)NCc1ccc(-c2ccccc2)cc1,-18.6
5,COc1ccc2c(c1)C1C=CCC1C(c1cc3c(cc1Br)OCO3)N2 (stereo not given),27.1
6,O=C1CCCc2c1cc(C(=O)NCc1ccco1)c(=O)n2-c1ccc(Cl)cc1,-27.7
7,CCOc1ccccc1Nc1nc2ccccc2n2cnnc12,-21.1
8,O=C(CCN1CCCCC1)NCC1OCCc2ccccc21 (stereo not given),-14
9,O=C(CCN1CCc2ccccc2C(c2ccccc2)C1)c1ccc2c(c1)OCCO2 (stereo not given),34.7
10,c1ccc(Cn2nnc3c(NCc4ccc5c(c4)OCO5)nc(C4CC4)nc32)cc1,20.9
11,FC(F)Oc1ccc(NC(=S)NCc2nc3ccccc3[nH]2)cc1,4.23
12,O=C1C2CCCN2c2ccc(S(=O)(=O)N3CCOCC3)cc2N1Cc1ccccc1F (stereo not given),-5.87
13,CCOc1cc(S(=O)(=O)N2CCN(CC)CC2)ccc1Cl,-14.5
14,c1ccc(-n2cnc3cc(NCc4ccncc4)ccc32)cc1,-21
15,CCCCn1c(/N=C/c2ccccc2NS(=O)(=O)c2ccc(C)cc2)nc2ccccc21,21.9
16,CCN(CC)C(=O)CP(=O)(c1ccccc1)c1ccccc1,-19.4
17,O=c1[nH]c(CSc2nnc(NCCCN3CCOCC3)s2)nc2cc(Cl)ccc12,-2.07
18,O=C(CSCc1cccc(CSCC(=O)Nc2ccc3ccccc3c2)n1)Nc1ccc2ccccc2c1,-7.19
19,CCN(CC)S(=O)(=O)c1ccc2c(c1)nc(SCC(=O)N1CCOCC1)n2-c1ccccc1OC,-29.7
20,CCCc1cc(-c2nc(N)ncc2-c2ccc3c(c2)OCCCO3)c(O)cc1OC,-6.75
21,c1ccc(CNc2nc(N3CCN(Cc4ccccc4)CC3)nc3ccccc23)cc1,15.1
22,O=S(=O)(c1ccc(S(=O)(=O)N2CCN(C/C=C/c3ccccc3)CC2)cc1)N1CCCC1,-7.27
